# Assay outcomes as filed in PubChem BioAssay.
# HCV inhibitor: qHTS Assay for Inhibitors of Hepatitis C Virus (HCV). Huh7.5.1 HCVcc-Cre infection, luciferase reporter, 44 h. Potency, µM (highest dose often 41.8 µM), for the others: at the top dose activity change, negative = inhibition, usual class: inhibitors. 3.4% of 340,000 active. AID 651820, 2012; active = well fitted inhibition curve with a large enough effect; inconclusive = small, poorly fitted or top-dose-only effect, or another doubt; inactive = no such curve, though single readings can be large or run the other way; note: potency is the fitted concentration of half-maximal effect
#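 Cells seeded at 1,000/well and cultured 4 h, then compounds added followed by HCVcc-Cre virus (~0.5 moi). After 44 h further culture, luciferase substrate was added, plates held 15 min at room temperature, and luminescence read for 15 sec.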
# VACV mCherry inh: qHTS for Stage-Specific Inhibitors of Vaccinia Orthopoxvirus: mCherry Reporter Primary qHTS; 0.63% of 310,000 active; Potency, µM (titrated, usually from 36.5 µM), for inactives: at the top dose activity change, negative = inhibition, hits mostly inhibitors; Vaccinia virus mCherry reporter infection, fluorescence; calls by dose curve; tested in A549 cells; note: potency is the fitted concentration of half-maximal effect; nearly all actives have a fitted effect of over 35% in size
# HCMV inh: qHTS Assay for inhibitors of the human cytomegalovirus (HCMV) | 4.5% of 410,000 active | AID 1259415, 2018 | HFF cells, HCMV-luciferase reporter, 72 h; stronger effect = lower value | activity change, negative = inhibition, % at 57.5 µM; in the data active = activity change below about -60%; inconclusive = no clear call, values can overlap the other calls; inactive = above about -39%
#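 Compounds were evaluated in HFFs infected with an HCMV luciferase reporter virus (MOI 1 PFU/cell). Luciferase in lysates collected 72 h post infection served as the replication measure.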
# FMDV antiviral: High Throughput Screening for Foot and Mouth Disease Virus Antivirals | FMDV antiviral cell-based qHTS | Potency, µM (top dose mostly 57.9 µM), for inactives: at the top dose activity change, negative = inhibition, most hits filed as inhibitors | 1.2% of 410,000 active | AID 1159524, 2015; calls by dose curve; tested in HEK293T cells; note: read-out not given here; potency is the fitted concentration of half-maximal effect; nearly all actives have a fitted effect of over 45% in size
# VACV Venus inh: qHTS for Stage-Specific Inhibitors of Vaccinia Orthopoxvirus: Venus Reporter Primary qHTS; AID 720580, 2013; Vaccinia virus Venus reporter expression, fluorescence; Potency, µM (series often up to 36.5 µM), without a hit: at the top dose activity change, negative = inhibition, most hits filed as inhibitors; 0.46% of 330,000 active; calls by dose curve; tested in A549 cells; note: potency is the fitted concentration of half-maximal effect; nearly all actives have a fitted effect of over 30% in size
# * marks the source's active call; other numbers are inactive results; i = inactive; ? = inconclusive; · = not tested or not shown; [ ] = another dose, or the depositor's remark. Hits are enriched below; roughly 7.3% of the tested compounds scored in any of these assays. % is set by controls: 0 for no effect and ±100 for the full control effect.
SMILES,HCV inhibitor,VACV mCherry inh,HCMV inh,FMDV antiviral,VACV Venus inh
COc1ccc(C(=O)N2CCC3(CCCN(CC(C)C)C3)CC2)cc1,·,·,·,1%,·
Cc1ccc(-n2c3nc(=O)[nH]c(=O)c-3cc3cc([N+](=O)[O-])ccc32)cc1C,35µM*,-17%,-99*,28µM*,-10%
COc1ccc(CN2CCCC(C(=O)c3ccc(Cl)cc3)C2)c(OC)c1 (centres undefined),?,-2%,19,-25%,-8%
CCCC(=O)NNC(=O)CCC(=O)NCc1ccccc1,-4%,·,-8,4%,·
Cc1[nH]c2ccccc2c1/C=N/NC(N)=S,-11%,?,-17,-18%,?
CCN(c1ccccc1)S(=O)(=O)c1c(-c2ccc(C)cc2)csc1C(=O)OC,·,-6%,-67*,-15%,-6%
Cn1c(SCC(=O)N2CCCc3ccccc32)nnc1-c1ccccc1,22%,i,8,·,-20%
CC(=O)NCCNc1nc2c(-c3cccc(C)c3)nnn2c2ccccc12,14µM*,·,-18,-3%,·
CCOc1ccc(CNCCc2ccc(S(N)(=O)=O)cc2)cc1,-28%,-1%,-1,-7%,-10%
c1ccc(-n2nnnc2Sc2ncnc3sc4c(c23)CCCC4)cc1,4%,-13%,-7,28µM*,-6%
CC(C)n1cc(C(=O)N2CCCC(N3CCN(c4cccc(Cl)c4)CC3)C2)cn1 (centres undefined),·,-1%,3,2%,-15%
COc1ccc(-c2noc(C3CCCN(C(=O)c4ccccc4OC)C3)n2)cc1 (centres undefined),?,i,-84*,-29%,-23%
O=C(CN1c2ccccc2Sc2ccccc21)NNC(=S)Nc1ccc(Cl)cc1,35µM*,-28%,4,20%,-23%
COc1cc2c(cc1OC)C(C)N(C(=O)C1COc3ccccc3O1)CC2 (centres undefined),?,·,-65*,25µM*,-15%
Cc1cc(C)n(-c2nc(NCCCO)c3c4c(sc3n2)CCCC4)n1,7.1µM*,·,·,12%,-29%
CC1(C)Nc2ccccc2C(=O)N1c1ccc(Br)cc1,-3%,-21%,66,21%,-17%
CCn1nnnc1Sc1nc(C)nc2scc(-c3ccccc3)c12,·,-12%,·,·,-17%
Cn1c(=O)[nH]c(=O)c2c1nc1n(CCO)c(-c3ccccc3)cn21,·,-9%,2,-14%,8%
C=C(Cl)COc1ccc2c(CCC)cc(=O)oc2c1,10µM*,·,-30,1%,-14%
CC(=O)Oc1cc2c3c(c1)/C(=C1/SC(=S)NC1=O)C(=O)N3C(C)(C)C=C2C,13%,·,-66*,?,·
CCC1=NN(C(=O)c2ccccc2O)C(O)(c2ccccc2)C1 (centres undefined),?,·,-76*,-8%,·
O=C(NCC1CCN(Cc2ccc(F)cc2)CC1)c1cc2ccc3cccnc3c2[nH]1,·,-29%,-68*,0%,?
O=C(c1ccc(Cl)cc1)C1CCCN(Cc2cccc3cnccc23)C1 (centres undefined),?,·,-62*,?,·
COc1cc(OC)c(NC(=O)c2noc3c2CSc2ccccc2-3)cc1Cl,·,5%,-28,0%,1%
O=C(O)c1cc(-c2ccccc2)nn1Cc1ccccc1,·,-8%,-2,-2%,2%
SMILES,HCV inhibitor,VACV mCherry inh,HCMV inh,FMDV antiviral,VACV Venus inh
O=C(Nc1ncccc1O)c1ccc2c(c1)OCCO2,7%,?,1,31%,-19%
CC1CCN(S(=O)(=O)c2ccc3c(c2)oc(=O)n3CC(=O)N2CCCCC2)CC1,·,-10%,5,-3%,-7%
CCOc1ccc(CNC(=O)CCC(=O)n2ncc3ccc(Cl)cc32)cc1,10%,-8%,38,-21%,-6%
Cc1cc(C(=O)CSc2nnc(-c3ccccc3)n2-c2ccccc2)c(C)n1-c1ncn[nH]1,-11%,-24%,18,-3%,-21%
CC(=O)Nc1ccc(Nc2nc(C(F)(F)F)nc3c2nnn3Cc2ccccc2Cl)cc1,?,?,-72*,?,-21%
Cc1ccc2nsnc2c1S(=O)(=O)N(Cc1ccco1)Cc1cc2cccc(C)c2[nH]c1=O,?,·,9,-22%,·
O=c1cc(-c2ccccc2)oc2ccc(O)cc12,?,·,43,82%,·
CCCCC(=O)Nc1nnc(SCc2cc(=O)n3cc(C)ccc3n2)s1,·,i,-29,-11%,2%
O=C(Nc1ccc2c(c1)CCC2)c1ccc(F)cc1,?,-26%,51,-3%,-19%
O=C(COC(=O)c1ccc(O)cc1O)N=c1sccn1Cc1ccccc1Cl,7.9µM*,?,-28,?,-23%
COc1ccc(OC)c(CN2CCN(C(=O)CCC(=O)c3cccs3)CC2)c1,4%,-2%,-31,-3%,-20%
O=C(Nc1ccccn1)NC1CCCCC1,4%,-22%,22,28%,-18%
CCOC(=O)c1cccc(NC(=O)/C=C/c2ccc3c(c2)OCO3)c1,13µM*,-23%,-11,40µM*,?
COc1ccc(Oc2ncc3nc(-c4cccc(C#N)c4)c(=O)n(C)c3n2)cc1,·,·,·,-1%,·
CCc1c(C)sc(NC(=O)c2cc(-c3cc(OC)ccc3OC)on2)c1C#N,?,·,-68*,-10%,·
N#Cc1ccccc1N1CCN(C(=O)c2ccc(NC(=O)c3ccc(Br)o3)cc2)CC1,7%,1%,·,-11%,-10%
COc1ccc(-c2cn(-c3ccccc3)c(=S)[nH]2)cc1OC,10µM*,·,-22,48%,·
Cc1cc(-c2ccc(N=Nc3ccc4c(S(=O)(=O)O)cc(S(=O)(=O)O)c(N)c4c3O)c(C)c2)ccc1N=Nc1ccc2c(S(=O)(=O)O)cc(S(=O)(=O)O)c(N)c2c1O,·,·,·,32µM*,·
CN(Cc1ccccc1)C(=O)c1ccc(NC(=O)Cc2ccc(NC(=O)C3CCCN(C(=O)C4CC4)C3)cc2)cc1 (centres undefined),?,i,3,-15%,0%
CCCCn1c(N)c(N(CC(C)C)C(=O)C2CC(=O)N(c3ccc(C)cc3)C2)c(=O)[nH]c1=O (centres undefined),3%,-13%,-89*,-17%,-1%
CC(=O)N1Cc2cc(C(=O)NCC(F)(F)F)nc(-c3cccc(-c4cccnc4)c3)c2[C@@H]1CCO,·,-7%,-81*,-14%,-22%
O=S1(=O)CC=C(CSC(=S)NC2CCS(=O)(=O)C2)C1 (centres undefined),-27%,i,34,11µM*,-3%
CC(C)Cc1nc(Nc2ccccc2C#N)c2nnn(Cc3ccccc3)c2n1,16µM*,i,-28,-28%,-3%
O=S(=O)(Nc1ccc(N2CCCCC2)cc1)c1ccc(F)cc1,-21%,·,-61*,-9%,·
CN[C@H]1CCc2cc(OC)c(OC)c(OC)c2-c2ccc(N[C@@H]3CCCCNC3=O)c(=O)cc21,·,·,·,-3%,·
